Columns and labels:
[1] = biological target: T1, Inhibitor of nuclear factor kappa-B kinase subunit epsilon (Homo sapiens) (UniProt Q14164); details: at 1 µM;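 also: reported values are averaged percent inhibition figures against human IKKε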
T1 sequence (whole entry): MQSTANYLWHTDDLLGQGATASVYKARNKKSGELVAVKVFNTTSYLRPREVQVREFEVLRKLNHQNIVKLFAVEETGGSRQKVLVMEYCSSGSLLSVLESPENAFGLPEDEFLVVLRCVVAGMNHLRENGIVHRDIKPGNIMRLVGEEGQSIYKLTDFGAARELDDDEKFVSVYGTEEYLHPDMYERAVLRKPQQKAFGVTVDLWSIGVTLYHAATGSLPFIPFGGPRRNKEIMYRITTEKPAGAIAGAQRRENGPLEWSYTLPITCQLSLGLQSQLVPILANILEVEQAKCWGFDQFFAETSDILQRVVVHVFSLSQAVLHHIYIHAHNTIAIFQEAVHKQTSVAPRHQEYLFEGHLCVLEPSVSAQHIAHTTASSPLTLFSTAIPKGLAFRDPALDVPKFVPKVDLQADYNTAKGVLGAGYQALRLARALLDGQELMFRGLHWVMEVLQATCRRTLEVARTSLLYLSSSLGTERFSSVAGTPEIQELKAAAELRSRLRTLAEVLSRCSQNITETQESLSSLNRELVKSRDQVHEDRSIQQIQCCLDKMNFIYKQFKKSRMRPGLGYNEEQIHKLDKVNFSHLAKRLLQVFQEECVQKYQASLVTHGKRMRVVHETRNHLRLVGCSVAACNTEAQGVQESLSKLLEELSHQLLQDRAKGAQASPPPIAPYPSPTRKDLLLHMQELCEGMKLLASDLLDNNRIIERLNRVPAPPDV

[2] = biological target: T2, Serine/threonine-protein kinase Nek1 (Homo sapiens) (UniProt Q96PY6); details: at 0.1 µM
T2 sequence (whole entry): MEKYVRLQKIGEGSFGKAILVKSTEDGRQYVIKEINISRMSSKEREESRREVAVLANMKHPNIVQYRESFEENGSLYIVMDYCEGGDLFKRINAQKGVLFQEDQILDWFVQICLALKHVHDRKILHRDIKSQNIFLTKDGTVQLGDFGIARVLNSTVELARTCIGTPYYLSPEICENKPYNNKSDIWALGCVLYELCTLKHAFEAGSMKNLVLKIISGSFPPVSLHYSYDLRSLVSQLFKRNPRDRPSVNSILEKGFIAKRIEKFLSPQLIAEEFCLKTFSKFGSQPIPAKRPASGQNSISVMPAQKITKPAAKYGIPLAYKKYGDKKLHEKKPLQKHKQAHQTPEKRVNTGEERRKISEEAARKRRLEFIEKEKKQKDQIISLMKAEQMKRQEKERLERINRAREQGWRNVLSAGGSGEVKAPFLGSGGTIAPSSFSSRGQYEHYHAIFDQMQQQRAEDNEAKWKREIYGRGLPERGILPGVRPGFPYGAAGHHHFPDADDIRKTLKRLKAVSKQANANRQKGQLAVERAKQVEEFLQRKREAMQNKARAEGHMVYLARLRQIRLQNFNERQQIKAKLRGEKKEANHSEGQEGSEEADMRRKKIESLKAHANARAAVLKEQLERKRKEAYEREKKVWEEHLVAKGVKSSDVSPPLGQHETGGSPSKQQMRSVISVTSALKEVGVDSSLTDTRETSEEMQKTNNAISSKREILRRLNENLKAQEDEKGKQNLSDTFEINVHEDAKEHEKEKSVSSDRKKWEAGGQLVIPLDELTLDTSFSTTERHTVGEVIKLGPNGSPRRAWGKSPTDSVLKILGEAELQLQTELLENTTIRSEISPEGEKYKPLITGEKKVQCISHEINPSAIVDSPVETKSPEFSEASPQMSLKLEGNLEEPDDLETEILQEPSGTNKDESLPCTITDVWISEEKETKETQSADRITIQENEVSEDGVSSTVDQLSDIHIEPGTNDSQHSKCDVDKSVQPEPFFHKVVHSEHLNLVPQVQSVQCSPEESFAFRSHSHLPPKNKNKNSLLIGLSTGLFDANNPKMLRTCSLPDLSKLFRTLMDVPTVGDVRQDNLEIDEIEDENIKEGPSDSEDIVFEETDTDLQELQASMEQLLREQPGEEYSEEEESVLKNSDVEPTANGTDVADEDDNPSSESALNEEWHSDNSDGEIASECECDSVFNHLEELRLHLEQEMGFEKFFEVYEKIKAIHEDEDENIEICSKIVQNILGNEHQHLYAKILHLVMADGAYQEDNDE

[3] = biological target: T2, Serine/threonine-protein kinase Nek1 (Homo sapiens); details: at 1 µM
[4] = biological target: T3, Serine/threonine-protein kinase Nek2 (Homo sapiens) (UniProt P51955); details: at 0.1 µM
T3 sequence (whole entry): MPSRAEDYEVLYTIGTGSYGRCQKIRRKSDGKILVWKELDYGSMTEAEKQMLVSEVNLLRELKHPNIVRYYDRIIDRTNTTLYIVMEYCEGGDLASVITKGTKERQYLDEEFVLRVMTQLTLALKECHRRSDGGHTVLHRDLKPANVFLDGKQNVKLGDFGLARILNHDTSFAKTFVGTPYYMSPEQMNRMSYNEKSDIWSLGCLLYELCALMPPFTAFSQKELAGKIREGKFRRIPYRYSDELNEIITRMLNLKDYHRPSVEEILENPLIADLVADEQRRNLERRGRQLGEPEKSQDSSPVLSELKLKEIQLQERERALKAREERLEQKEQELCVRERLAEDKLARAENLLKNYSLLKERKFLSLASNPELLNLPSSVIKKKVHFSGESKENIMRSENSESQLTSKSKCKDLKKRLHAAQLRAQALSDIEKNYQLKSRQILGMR

[5] = biological target: T3, Serine/threonine-protein kinase Nek2 (Homo sapiens); details: at 1 µM
[6] = biological target: Serine/threonine-protein kinase Nek6 (Homo sapiens) (UniProt Q9HC98); details: at 0.1 µM
Serine/threonine-protein kinase Nek6 (Homo sapiens), sequence (Q9HC98 whole entry): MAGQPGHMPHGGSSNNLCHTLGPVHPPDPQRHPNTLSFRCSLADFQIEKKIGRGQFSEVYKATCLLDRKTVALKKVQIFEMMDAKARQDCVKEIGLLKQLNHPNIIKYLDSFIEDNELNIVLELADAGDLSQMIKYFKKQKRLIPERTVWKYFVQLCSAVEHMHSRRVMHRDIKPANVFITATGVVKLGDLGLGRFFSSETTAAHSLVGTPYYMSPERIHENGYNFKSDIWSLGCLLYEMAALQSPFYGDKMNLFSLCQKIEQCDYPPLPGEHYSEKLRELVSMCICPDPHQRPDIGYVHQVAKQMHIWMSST

[7] = biological target: Serine/threonine-protein kinase Nek6 (Homo sapiens) (UniProt Q9HC98); details: at 1 µM
[8] = biological target: Serine/threonine-protein kinase Nek7 (Homo sapiens) (UniProt Q8TDX7); details: at 0.1 µM
Serine/threonine-protein kinase Nek7 (Homo sapiens), sequence (Q8TDX7 whole entry, looked up): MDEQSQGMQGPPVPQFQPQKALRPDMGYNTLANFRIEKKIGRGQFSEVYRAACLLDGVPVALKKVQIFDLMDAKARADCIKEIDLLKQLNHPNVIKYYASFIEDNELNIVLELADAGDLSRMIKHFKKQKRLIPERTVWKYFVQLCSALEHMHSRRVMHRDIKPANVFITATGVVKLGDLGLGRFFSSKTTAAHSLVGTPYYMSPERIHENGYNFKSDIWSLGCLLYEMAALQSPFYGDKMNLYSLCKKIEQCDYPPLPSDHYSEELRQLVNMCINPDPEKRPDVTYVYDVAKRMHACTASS

[9] = biological target: Serine/threonine-protein kinase Nek7 (Homo sapiens) (UniProt Q8TDX7); details: at 1 µM
[10] = biological target: T4, Serine/threonine-protein kinase Nek9 (Homo sapiens) (UniProt Q8TD19); details: at 0.1 µM
T4 sequence (whole entry): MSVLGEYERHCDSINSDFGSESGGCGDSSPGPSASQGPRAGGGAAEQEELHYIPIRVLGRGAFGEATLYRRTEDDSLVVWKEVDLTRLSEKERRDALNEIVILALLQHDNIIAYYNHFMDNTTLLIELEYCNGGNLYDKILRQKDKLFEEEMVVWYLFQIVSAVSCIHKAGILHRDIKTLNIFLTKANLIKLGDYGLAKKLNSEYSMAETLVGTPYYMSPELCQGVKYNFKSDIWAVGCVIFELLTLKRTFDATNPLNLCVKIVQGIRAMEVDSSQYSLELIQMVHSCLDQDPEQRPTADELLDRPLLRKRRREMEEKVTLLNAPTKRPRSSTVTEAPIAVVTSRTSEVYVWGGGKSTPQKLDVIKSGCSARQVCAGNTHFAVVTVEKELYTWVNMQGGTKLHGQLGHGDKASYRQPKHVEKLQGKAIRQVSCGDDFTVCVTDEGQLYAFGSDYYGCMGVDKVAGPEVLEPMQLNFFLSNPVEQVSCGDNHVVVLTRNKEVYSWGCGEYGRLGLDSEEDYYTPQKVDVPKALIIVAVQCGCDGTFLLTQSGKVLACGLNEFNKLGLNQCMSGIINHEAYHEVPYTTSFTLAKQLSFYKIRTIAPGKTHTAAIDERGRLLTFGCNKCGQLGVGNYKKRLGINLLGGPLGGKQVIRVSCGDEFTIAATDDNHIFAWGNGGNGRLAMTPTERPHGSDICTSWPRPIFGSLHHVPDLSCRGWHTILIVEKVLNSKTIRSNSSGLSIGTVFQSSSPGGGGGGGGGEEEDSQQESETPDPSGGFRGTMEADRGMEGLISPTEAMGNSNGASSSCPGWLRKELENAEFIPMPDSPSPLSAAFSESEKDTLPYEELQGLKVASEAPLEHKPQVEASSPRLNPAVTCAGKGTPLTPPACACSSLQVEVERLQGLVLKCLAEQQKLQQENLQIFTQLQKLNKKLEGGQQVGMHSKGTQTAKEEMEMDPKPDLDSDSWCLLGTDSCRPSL

[11] = biological target: T4, Serine/threonine-protein kinase Nek9 (Homo sapiens); details: at 1 µM
[12] = biological target: Serine/threonine-protein kinase PLK1 (Homo sapiens) (UniProt P53350); details: at 0.1 µM
Serine/threonine-protein kinase PLK1 (Homo sapiens), sequence (P53350 whole entry): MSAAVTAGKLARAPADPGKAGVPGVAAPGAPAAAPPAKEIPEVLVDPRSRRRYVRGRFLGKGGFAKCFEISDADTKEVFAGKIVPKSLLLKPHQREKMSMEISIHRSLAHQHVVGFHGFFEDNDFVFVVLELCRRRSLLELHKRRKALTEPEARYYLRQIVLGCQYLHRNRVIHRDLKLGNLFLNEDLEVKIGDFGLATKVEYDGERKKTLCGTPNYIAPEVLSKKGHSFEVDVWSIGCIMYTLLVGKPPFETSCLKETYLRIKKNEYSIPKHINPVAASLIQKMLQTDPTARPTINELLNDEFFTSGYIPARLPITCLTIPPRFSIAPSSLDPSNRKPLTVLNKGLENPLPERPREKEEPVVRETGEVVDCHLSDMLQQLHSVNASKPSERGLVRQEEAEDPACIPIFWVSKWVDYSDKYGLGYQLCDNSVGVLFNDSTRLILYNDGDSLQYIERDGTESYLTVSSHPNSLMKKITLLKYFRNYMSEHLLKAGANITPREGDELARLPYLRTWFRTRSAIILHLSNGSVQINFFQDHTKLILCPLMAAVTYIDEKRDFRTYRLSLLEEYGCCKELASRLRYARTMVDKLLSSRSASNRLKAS

[13] = biological target: Serine/threonine-protein kinase PLK1 (Homo sapiens) (UniProt P53350); details: at 1 µM
[14] = biological target: T5, Dual specificity protein kinase TTK (Homo sapiens) (UniProt P33981); details: at 0.1 µM
T5 sequence (whole entry): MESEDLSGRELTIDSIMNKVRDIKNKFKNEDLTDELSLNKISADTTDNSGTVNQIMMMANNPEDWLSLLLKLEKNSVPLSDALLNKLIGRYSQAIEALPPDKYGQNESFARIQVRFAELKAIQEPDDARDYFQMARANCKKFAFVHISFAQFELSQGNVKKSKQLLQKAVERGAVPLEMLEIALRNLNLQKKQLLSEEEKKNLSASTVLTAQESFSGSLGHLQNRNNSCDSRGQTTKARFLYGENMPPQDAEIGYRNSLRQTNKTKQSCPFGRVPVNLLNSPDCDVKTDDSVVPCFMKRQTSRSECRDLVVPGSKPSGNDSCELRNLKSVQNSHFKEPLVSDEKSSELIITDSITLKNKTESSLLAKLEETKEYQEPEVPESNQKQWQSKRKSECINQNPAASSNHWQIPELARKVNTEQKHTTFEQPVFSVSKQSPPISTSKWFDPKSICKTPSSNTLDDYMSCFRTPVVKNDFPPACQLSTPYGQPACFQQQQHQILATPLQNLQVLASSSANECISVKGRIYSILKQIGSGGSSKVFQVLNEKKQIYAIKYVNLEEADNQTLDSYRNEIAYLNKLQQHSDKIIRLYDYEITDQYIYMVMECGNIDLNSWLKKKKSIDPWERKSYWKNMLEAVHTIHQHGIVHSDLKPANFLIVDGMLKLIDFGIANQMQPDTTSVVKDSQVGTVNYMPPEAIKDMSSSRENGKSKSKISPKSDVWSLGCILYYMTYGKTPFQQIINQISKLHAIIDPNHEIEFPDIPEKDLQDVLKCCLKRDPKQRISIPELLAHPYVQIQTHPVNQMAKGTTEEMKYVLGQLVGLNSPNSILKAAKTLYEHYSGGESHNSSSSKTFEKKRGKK

[15] = system: T6, Receptor-type tyrosine-protein kinase FLT3 (Homo sapiens), P36888 [D835Y]; details: at 1 µM
T6 sequence (whole entry): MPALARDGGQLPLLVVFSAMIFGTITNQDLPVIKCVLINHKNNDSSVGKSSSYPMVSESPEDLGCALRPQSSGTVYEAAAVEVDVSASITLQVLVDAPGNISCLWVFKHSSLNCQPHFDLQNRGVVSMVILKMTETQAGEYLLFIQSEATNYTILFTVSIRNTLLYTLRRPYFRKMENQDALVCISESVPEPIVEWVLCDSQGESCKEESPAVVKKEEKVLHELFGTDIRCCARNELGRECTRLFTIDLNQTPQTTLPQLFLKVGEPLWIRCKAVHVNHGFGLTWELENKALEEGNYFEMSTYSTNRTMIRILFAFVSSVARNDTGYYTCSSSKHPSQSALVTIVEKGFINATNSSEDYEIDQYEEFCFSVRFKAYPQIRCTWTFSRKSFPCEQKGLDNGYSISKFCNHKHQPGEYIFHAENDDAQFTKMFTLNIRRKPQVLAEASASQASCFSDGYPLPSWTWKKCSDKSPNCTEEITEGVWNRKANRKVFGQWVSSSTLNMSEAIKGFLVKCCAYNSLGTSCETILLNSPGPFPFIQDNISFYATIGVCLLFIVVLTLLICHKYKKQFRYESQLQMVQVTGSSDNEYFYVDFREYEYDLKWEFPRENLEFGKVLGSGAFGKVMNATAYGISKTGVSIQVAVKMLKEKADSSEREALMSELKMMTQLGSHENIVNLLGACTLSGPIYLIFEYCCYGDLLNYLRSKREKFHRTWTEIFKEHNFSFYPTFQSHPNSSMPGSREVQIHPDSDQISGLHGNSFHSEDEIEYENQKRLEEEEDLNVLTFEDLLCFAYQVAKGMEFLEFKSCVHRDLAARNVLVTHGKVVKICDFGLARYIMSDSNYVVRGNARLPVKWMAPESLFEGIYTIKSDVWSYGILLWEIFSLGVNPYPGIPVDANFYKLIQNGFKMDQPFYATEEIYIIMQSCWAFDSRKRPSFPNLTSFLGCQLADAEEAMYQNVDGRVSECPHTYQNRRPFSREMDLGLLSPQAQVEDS

[16] = biological target: Vascular endothelial growth factor receptor 3 (Homo sapiens) (UniProt P35916); details: at 0.1 µM
Vascular endothelial growth factor receptor 3 (Homo sapiens), sequence (P35916 whole entry): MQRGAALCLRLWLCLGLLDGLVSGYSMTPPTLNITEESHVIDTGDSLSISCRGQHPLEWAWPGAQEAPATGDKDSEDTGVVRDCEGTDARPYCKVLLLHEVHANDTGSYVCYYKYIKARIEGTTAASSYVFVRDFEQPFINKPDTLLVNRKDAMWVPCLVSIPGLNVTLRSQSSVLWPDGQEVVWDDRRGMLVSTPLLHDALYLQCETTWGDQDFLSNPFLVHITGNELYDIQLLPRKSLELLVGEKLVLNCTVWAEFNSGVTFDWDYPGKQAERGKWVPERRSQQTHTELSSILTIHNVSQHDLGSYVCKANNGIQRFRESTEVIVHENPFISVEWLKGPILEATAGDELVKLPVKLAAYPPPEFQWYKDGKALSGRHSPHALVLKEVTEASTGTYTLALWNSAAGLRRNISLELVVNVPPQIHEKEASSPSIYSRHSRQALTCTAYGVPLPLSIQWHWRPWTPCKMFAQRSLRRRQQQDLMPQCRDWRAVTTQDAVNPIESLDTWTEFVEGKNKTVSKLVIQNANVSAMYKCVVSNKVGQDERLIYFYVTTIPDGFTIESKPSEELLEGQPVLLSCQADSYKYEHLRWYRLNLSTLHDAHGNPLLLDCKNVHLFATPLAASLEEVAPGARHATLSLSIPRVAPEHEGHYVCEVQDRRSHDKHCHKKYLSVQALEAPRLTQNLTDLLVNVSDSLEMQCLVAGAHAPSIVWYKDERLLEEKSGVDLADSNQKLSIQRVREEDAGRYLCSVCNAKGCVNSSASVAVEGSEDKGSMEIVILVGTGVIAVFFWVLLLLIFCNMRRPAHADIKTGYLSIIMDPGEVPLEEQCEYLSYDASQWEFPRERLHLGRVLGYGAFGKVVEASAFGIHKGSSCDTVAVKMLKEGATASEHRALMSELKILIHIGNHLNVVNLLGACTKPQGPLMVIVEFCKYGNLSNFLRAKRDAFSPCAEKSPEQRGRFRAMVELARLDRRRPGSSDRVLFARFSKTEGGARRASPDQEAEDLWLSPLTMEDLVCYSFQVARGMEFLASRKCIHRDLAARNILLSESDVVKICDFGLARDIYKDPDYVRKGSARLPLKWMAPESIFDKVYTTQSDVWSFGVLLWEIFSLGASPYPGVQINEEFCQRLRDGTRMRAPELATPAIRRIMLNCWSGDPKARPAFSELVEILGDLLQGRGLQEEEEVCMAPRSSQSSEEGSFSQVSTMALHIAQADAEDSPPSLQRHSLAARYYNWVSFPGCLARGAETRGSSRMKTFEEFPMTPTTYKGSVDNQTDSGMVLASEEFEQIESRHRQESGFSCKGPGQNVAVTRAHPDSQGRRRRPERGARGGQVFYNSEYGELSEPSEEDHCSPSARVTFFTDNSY

[17] = biological target: Vascular endothelial growth factor receptor 3 (Homo sapiens) (UniProt P35916); details: at 1 µM
[18] = biological target: Macrophage colony-stimulating factor 1 receptor (Homo sapiens) (UniProt P07333); details: at 0.1 µM
Macrophage colony-stimulating factor 1 receptor (Homo sapiens), sequence (P07333 whole entry): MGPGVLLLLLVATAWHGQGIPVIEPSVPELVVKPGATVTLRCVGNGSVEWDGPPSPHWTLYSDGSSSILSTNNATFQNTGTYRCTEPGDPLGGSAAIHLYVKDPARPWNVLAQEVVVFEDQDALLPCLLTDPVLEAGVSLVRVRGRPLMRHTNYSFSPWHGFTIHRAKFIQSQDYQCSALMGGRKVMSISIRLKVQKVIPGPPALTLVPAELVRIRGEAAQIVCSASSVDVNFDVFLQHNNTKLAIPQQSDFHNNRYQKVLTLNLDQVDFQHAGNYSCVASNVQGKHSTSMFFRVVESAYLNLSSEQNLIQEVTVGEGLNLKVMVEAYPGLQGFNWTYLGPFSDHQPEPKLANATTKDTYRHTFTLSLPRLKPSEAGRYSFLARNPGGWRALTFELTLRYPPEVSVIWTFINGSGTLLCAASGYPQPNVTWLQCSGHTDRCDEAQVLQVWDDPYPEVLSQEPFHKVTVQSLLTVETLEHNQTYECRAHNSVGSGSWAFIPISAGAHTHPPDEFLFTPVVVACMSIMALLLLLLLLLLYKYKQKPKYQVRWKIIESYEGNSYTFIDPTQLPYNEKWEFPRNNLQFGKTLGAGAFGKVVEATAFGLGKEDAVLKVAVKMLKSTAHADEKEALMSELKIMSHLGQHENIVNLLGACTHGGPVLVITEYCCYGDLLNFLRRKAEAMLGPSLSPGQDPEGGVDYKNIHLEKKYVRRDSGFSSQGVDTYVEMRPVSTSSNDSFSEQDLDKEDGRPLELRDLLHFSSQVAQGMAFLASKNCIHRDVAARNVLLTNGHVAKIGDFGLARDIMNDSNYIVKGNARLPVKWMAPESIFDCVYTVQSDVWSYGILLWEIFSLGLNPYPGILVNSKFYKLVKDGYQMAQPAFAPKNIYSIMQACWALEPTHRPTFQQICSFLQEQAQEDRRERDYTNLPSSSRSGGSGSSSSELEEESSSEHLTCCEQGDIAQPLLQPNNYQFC

[19] = biological target: Macrophage colony-stimulating factor 1 receptor (Homo sapiens) (UniProt P07333); details: at 1 µM
[20] = biological target: Tyrosine-protein kinase Fyn (Homo sapiens) (UniProt P06241); details: at 0.1 µM
Tyrosine-protein kinase Fyn (Homo sapiens), sequence (P06241 2-537 limits assumed): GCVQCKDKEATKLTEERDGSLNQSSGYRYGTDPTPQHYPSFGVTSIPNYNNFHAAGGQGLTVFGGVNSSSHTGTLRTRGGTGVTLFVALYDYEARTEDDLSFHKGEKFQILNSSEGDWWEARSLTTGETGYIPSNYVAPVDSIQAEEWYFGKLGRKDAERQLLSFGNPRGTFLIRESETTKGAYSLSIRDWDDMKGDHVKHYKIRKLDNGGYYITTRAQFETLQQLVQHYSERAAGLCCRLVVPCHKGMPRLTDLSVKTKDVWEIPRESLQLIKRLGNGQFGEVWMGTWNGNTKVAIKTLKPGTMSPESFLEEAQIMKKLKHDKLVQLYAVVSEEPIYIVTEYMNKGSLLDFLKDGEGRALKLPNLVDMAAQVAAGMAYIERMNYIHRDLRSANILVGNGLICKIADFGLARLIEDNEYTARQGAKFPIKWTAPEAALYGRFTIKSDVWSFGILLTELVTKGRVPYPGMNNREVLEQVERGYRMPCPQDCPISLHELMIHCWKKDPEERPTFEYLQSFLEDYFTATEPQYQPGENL

SMILES	inhibition [1] [%]	inhibition [2] [%]	inhibition [3] [%]	inhibition [4] [%]	inhibition [5] [%]	inhibition [6] [%]	inhibition [7] [%]	inhibition [8] [%]	inhibition [9] [%]	inhibition [10] [%]	inhibition [11] [%]	inhibition [12] [%]	inhibition [13] [%]	inhibition [14] [%]	inhibition [15] [%]	inhibition [16] [%]	inhibition [17] [%]	inhibition [18] [%]	inhibition [19] [%]	inhibition [20] [%]
CCN(CC)Cc1ccc(Nc2nccc(-c3cnn4ncccc34)n2)cc1	17.8	2.8	4.48	4.07	3.41	1.02	-0.16	3.37	9.4	6.44	13.7	5.43	8.15	12.4	17.1	-5.53	0.13	29.6	68.9	-1.69
O=C(Nc1n[nH]c2cc(-c3ccccc3)ccc12)C1CC1	4.27	1.53	3.2	5.82	6.37	0.8	-0.52	5.67	3.1	4.27	5.87	5.16	2.83	5.95	4.54	16.2	16.9	4.54	5.1	1.14
